Hits are enriched below; roughly 12% of the tested compounds scored in any of these assays.
G9a block = qHTS Assay for Inhibitors of Histone Lysine Methyltransferase G9a | Histone-lysine N-methyltransferase EHMT2 (Homo sapiens), Q96KQ7 | G9a H3K9 monomethylation, AlphaScreen, 2 h | Potency, µM (top dose mostly 102 µM), hits mostly inhibitors | actives 8.8% (n = 350,000); also: nearly all actives have a fitted effect of over 75% in size
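Readings reflect AlphaScreen signal from monomethyl-H3K9 antibody detection. HMT at 20 nM; substrate b-H3K9 500 nM; cofactor SAM 20 uM; 2 h RT reaction; compounds tested as titrations in qHTS with 15 min preincubation.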
PLK1 PBD block = qHTS for Inhibitors of PLK1-PDB (polo-like kinase 1 - polo-box domain): Primary Screen | Serine/threonine-protein kinase PLK1 (Homo sapiens), P53350 | AID 720504, 2013 | Potency, µM, actives largely listed as inhibitors | actives 2.8% (n = 360,000) | Plk1 PBD binding of FITC phosphopeptide, fluorescence polarization; also: series mostly up to about 57 µM; nearly all actives have a fitted effect of over 65% in size
JMJD2A Tudor inh = qHTS Assay for Inhibitors of JMJD2A-Tudor Domain. actives 4.4% (n = 390,000). Potency, µM (highest dose often 114 µM), usual class: inhibitors. AID 504339, 2011. Lysine-specific demethylase 4A (Homo sapiens), O75164. AlphaScreen JMJD2A-Tudor / H3K4me3 peptide binding; also: nearly all actives have a fitted effect of over 50% in size
BAZ2B block = qHTS Assay for Inhibitors of BAZ2B | actives 4.4% (n = 360,000) | Potency, µM (top dose mostly 114 µM), actives largely listed as inhibitors | AlphaScreen BAZ2B-H3K14Ac peptide displacement | Bromodomain adjacent to zinc finger domain protein 2B (Homo sapiens), Q9UIF8; also: nearly all actives have a fitted effect of over 60% in size
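AlphaScreen displacement: compounds (up to 110uM) incubated 30 min at room temperature with a preformed 50 nM BAZ2B/50 nM biotinylated H3K14Ac peptide complex in PBS pH 7.4 with Tween-20. Donor and acceptor beads at 10 ug/mL final added, 20 min light-protected before reading.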
HP1b binding inh = HTS for Inhibitors of HP1-beta Chromodomain Interactions with Methylated Histone Tails | AlphaScreen HP1-beta / biotin-H3K9me3 peptide binding | Potency, µM (doses to about 114 µM), actives largely listed as inhibitors | actives 0.56% (n = 390,000); also: nearly all actives have a fitted effect of over 70% in size
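AlphaScreen: HP1-beta (50 nM) preformed 30 min with biotin-H3(1-18)K9me3 peptide (50 nM) in PBS pH 7.4, 0.01% Tween-20. Compound added for 30 min at RT, then streptavidin donor/nickel chelate acceptor beads (10 ug/mL) for 30 min.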
Sfp PPTase inh = qHTS Assay for Inhibitors of Bacillus subtilis Sfp phosphopantetheinyl transferase (PPTase) | 4'-phosphopantetheinyl transferase ffp (Bacillus subtilis), Q9F4F7 | Biochemical Sfp PPTase activity, qHTS | Potency, µM, most hits filed as inhibitors | actives 3.5% (n = 310,000) | AID 1490, 2009;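 also: the enzyme is Sfp with the accession as filed and its product quenches rhodamine fluorescence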
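Fluorescence-quenching assay with 15 nM Sfp, 5 uM rhodamine-CoA and 12.5 uM BHQ-2-labelled ybbR peptide in pH 7.6 Hepes/MgCl2 buffer. Enzyme was pre-incubated with compound for 15 min at room temperature. Rate was taken from the 30-min fluorescence change (525/598 nm).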
A number is an active result; . = inactive; ? = inconclusive; / = not tested or not shown; ! = a repeat was not active; [ ] = dose if it differs, or a comment. Calls follow the shape of the dose curve; as a rule, active = well fitted curve in the direction sought with a large enough effect; inconclusive = small, poorly fitted or top-dose-only effect, or another doubt; inactive = no such curve, though single readings can be large; an effect the other way counts as inactive or inconclusive.

SMILES | G9a block | PLK1 PBD block | JMJD2A Tudor inh | BAZ2B block | HP1b binding inh | Sfp PPTase inh
C=CCSc1n[nH]c(-c2ccc(OCCCC)cc2)n1 | .[12.7 µM] | . | . | . | . | .
Oc1cc2c(cc1O)[C@@H](c1ccccc1)CNCC2 | 8.91µM | . | . | . | . | 20µM
CN1CCN(C(=O)C2CCC(=O)N(CCc3cccc(F)c3)C2)CC1 (stereo not given) | . | . | . | . | . | .
CCCCN(C(=O)c1cccc(-n2cccc2)c1)c1c(N)n(CCC)c(=O)[nH]c1=O | .[0.501 µM] | ? | 14µM | 45µM | 79µM | /
O=C(Oc1ccc(Br)cc1C(=S)N1CCCC1)c1ccccc1F | 8.91µM | 26.7µM | . | . | . | 44.7µM
CCC(CO)NCC(O)COCc1ccc2c(c1)OCO2 (stereo not given) | ? | . | 50µM | 79µM | . | .
c1ccc(C(c2ccccc2)N2CC[C@@]3(CCCNC3)C2)cc1 | .[12.7 µM] | / | / | / | / | .
CN(CC(=O)Nc1ccccc1Cl)C(=O)Cn1cnc2ccccc2c1=O | ? | . | . | . | . | /
Cc1cccc(CNc2nc(-c3ccccc3CN(C)C)nc3ccccc23)c1 | / | / | / | / | / | .
COc1ccc(C2/C=C\CC(NC(=O)OCC3c4ccccc4-c4ccccc43)CC(=O)N2Cc2ccccc2F)cc1 (stereo not given) | . | 30µM | ? | / | . | .
O=C1CC(c2ccccc2)CC(O)=C1C=Nc1ccccc1O (stereo not given) | . | . | . | . | . | .
Cc1ccccc1-c1cc(-c2ccccc2O)n[nH]1 | .[12.7 µM] | 3.36µM | .[11.4 µM] | . | ? | .
Cn1cnnc1SCC(=O)Nc1sc2c(c1C(N)=O)CCC2 | ? | 27µM | 63µM | 50µM | ? | ?
Cc1ccc(/C=C(/NC(=O)c2ccccc2)C(=O)NCCc2c[nH]c3ccccc23)o1 | 45µM | . | . | ? | . | .
COc1ccc(NC(C)C(=O)Nc2cc(C(F)(F)F)ccc2N2CCOCC2)c(OC)c1 (stereo not given) | ? | . | 45µM | 32µM | ? | .
CC(=O)Nc1ccc(NC(=O)c2cccc3ccccc23)cc1 | . | . | ? | . | . | .
Cn1cccc1CNC(=S)Nc1ccccc1Cl | ? | . | . | . | . | .
COc1ccc(/C=N/N2CCN(c3ccccc3)CC2)cc1Br | . | . | . | . | . | .
O=C(Nc1cnc(N2CCC(N3CCCCC3)CC2)c(C(=O)O)c1)c1ccc(Br)cc1 | ? | / | 79.4µM | ? | . | /
CN1CCN(S(=O)(=O)c2cccc(C(=O)Nc3cc(C(F)(F)F)ccc3N3CCCC3)c2)CC1 | 50µM | . | . | . | . | /
O=C(C1=C(O)C(=O)N(Cc2ccco2)C1c1cccs1)c1cccs1 (stereo not given) | ? | . | . | ? | . | .
COc1ccc(C(=O)CSc2ncn[nH]2)cc1OC | ? | . | 40µM | . | . | .
CCCCn1nc(C(=O)Nc2ccc(-n3cnnn3)cc2)c2ccccc2c1=O | .[12.7 µM] | . | . | . | . | /
Cn1cccc1C(=O)C(=O)Nc1cccc(Cl)c1Cl | . | . | . | . | . | .
Cc1cccc(C(=O)Nc2ccc(N3CCC(CCN4CCOCC4)CC3)c(C(=O)O)c2)c1 | .[12.7 µM] | / | . | 31.6µM | . | /
SMILES | G9a block | PLK1 PBD block | JMJD2A Tudor inh | BAZ2B block | HP1b binding inh | Sfp PPTase inh
CCC1CCCCN1S(=O)(=O)c1ccc(C(=O)Nc2nnc(C3CC3)o2)cc1 (stereo not given) | / | . | . | 50µM | . | .
C=C/C(C)=C/[C@@]1(C)SC(=O)C(C)=C1O | .[12.7 µM] | / | / | / | / | /
O=C(O)c1ccc(-c2ncc[nH]2)cc1 | . | ? | 20µM | . | . | .
COc1cc(C2C(C(=O)c3ccc(C)o3)=C(O)C(=O)N2Cc2ccccc2)ccc1O (stereo not given) | 44.7µM | . | ? | . | . | /
O=C(NNC(=O)c1cccc2ccccc12)c1ccccc1O | . | . | . | . | . | .
O=C(CC(=O)c1ccccc1)c1ccccc1 | .[2.33 µM] | . | . | / | . | .
N#CCC(=O)N1CCn2c1nc1ccccc12 | . | . | . | . | . | .
S=c1[nH]nc(COc2ccccc2)n1/N=C/c1cccnc1 | 1.78µM | ? | 10µM | . | . | .
COc1cc(CNCc2cccnc2)ccc1OCC(=O)NC(C)(C)C | ? | . | . | . | . | .
CCCCCCCCCCCC(=O)OCC(O)C1OCC(O)C1O (stereo not given) | .[12.7 µM] | / | / | / | / | .
Cc1nnc(NC(=O)c2nc(S(=O)(=O)Cc3ccccc3C)ncc2Cl)s1 | ? | ? | ? | 56µM | . | ?
N#CCCN(CC#Cc1ccccc1)OCc1ccccc1 | / | / | / | / | / | .
COc1ccc(-c2coc(CCC(=O)N3CCN(c4cc(C)ccc4C)CC3)n2)cc1 | / | . | ? | / | . | /
CCCCn1c(SCN2C(=O)c3ccccc3C2=O)nc2cc(S(N)(=O)=O)ccc21 | 39.8µM | . | . | . | . | .
Cc1ccc(SCC(=O)OCC(=O)N(CC(C)C)C2CCS(=O)(=O)C2)cc1C (stereo not given) | . | . | . | . | . | /
CC1(C)CC(=O)C(/C=N/c2ncccc2C(=O)O)=C(O)C1 | 50.1µM | . | . | . | . | .
Cc1cccc(/C=N\NC(=O)c2csnn2)c1 | .[0.501 µM] | . | 79µM | ? | . | 40µM
COc1cc(/C=C(\C#N)C(=O)Nc2cccc(C(=O)O)c2)ccc1OCc1ccc(Cl)cc1 | . | . | ? | 44.7µM | . | .
COc1ccc(O)c(/C=N/NC(=S)Nc2cccc(S(=O)(=O)N(C)C)c2)c1 | ? | . | 22µM | 7.9µM | . | .
Cc1ccc(O/C=C2/Nn3c(nnc3-c3cc(-c4ccccc4)n[nH]3)S2)cc1 | / | / | . | / | . | /
O=C(OCC(=O)N1CCCc2ccccc21)c1ccccc1[N+](=O)[O-] | ? | . | . | . | . | /
O=S(=O)(Cc1ccco1)Cc1nc(-c2ccc(Cl)cc2)cs1 | / | . | . | . | . | 25µM
COc1ccc(Cc2nnc(SCc3ccc([N+](=O)[O-])cc3)o2)cc1 | . | . | . | ? | ? | .
CC(C)(C)N=C1C([N+](=O)[O-])=CC=C2C1=NC1(CCCCC1)N2O | 3.5µM | . | 6.3µM | 5.6µM | 25µM | ?
CS(=O)(=O)N1CCCC(C(=O)NCCN2CCC(Cc3ccccc3)CC2)C1 (stereo not given) | . | . | . | . | . | .
Cc1cc(C)cc(NC(=O)Cn2nnc(C(=O)Nc3cc(C)cc(C)c3)c2N)c1 | . | / | . | / | . | /
Cc1ccc(S(=O)(=O)NCCNS(=O)(=O)c2ccc(C)cc2)cc1 | . | . | . | . | . | .
Cc1ccc(NC(=O)C2C3CCC(O3)C2C(=O)O)cc1C (stereo not given) | / | . | . | . | . | .
CC(=O)Nc1cccc(NC(=O)C2C3C=CC(C3)C2C(=O)O)c1 (stereo not given) | . | . | . | . | . | .

High-throughput results deposited in PubChem BioAssay by National Center for Advancing Translational Sciences (NCATS).
